Sampled rows, rich in hits. Any-hit rate of the full collection: about 3.5%.
TEAD-YAP block: TEAD-YAP interaction inhibition. HEK-TIYL cells, TEAD-Gal4/YAP UAS-luciferase luminescence. inhibition, % at 9.12 µM. 1.4% of 640,000 active; in the data active = inhibition above about 32%;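 note: 0% = median of test compound wells and 100% = reference inhibitor wells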
FBW7 act: activators of human E3 ligase FBW7; Q969H0; AID 1259310; 0.13% of 650,000 active; AlphaScreen FBW7–phospho-cyclin E peptide binding, activator screen; normalized activity (activation), % at 26.1 µM; in the data active = normalized activity above about 1.9%;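 note: purified mutant Fbw7 with reduced substrate affinity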
GPR151 ag: activators of human GPR151. Q8TDV0. PathHunter beta-arrestin GPR151 cells, luminescence. activation, % at 11.2 µM. 1% of 650,000 active; in the data active = activation above about 4.9%;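 note: 0% = median of compound wells and 100% = cells with positive control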
MITF inh: human MITF inhibition, primary screen; AlphaScreen MITF homodimerization, bead proximity signal; 0.91% of 650,000 active; O75030; AID 1259374; inhibition, % at 2.6 µM; in the data active = inhibition above about 50%;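 note: 0% = vehicle wells with protein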
Target sequence (O75030 whole entry, looked up): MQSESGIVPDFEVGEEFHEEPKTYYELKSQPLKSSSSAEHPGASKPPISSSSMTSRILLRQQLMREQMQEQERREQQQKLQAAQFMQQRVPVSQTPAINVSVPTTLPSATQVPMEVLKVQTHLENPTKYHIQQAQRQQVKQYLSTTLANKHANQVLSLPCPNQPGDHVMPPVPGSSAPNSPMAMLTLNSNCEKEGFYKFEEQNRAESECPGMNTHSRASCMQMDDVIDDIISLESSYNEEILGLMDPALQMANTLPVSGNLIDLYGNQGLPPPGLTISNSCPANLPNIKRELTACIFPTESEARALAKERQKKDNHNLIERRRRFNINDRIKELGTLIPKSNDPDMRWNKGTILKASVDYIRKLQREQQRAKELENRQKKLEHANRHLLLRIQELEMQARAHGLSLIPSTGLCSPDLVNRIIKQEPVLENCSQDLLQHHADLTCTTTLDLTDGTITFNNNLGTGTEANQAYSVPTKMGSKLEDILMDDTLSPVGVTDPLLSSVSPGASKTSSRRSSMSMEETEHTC
* marks the source's active call; other numbers are inactive results.

SMILES	TEAD-YAP block	FBW7 act	GPR151 ag	MITF inh
Cn1c(C(=O)N2CCCCC2)cc2c(=O)n(C)c3ccccc3c21	-5	0	-1	4
c1cncc(CCNc2ccc3ncc(-c4cc5ccccc5s4)n3n2)c1	73*	0	0	14
COc1ccc(C2SC(C)C(=O)N2Cc2ccccc2)cc1 (configuration not stated)	13	0	-1	5
CCCS(=O)(=O)c1ncc(Cl)c(C(=O)Nc2ccc(C(=O)OC)cc2)n1	43*	0	-1	5
O=C1CCCC2=C1C(c1ccc(Br)cc1)Nc1ccc(C(=O)c3ccccc3)cc1N2 (configuration not stated)	51*	0	-1	-1
CC(=O)c1ccc(N2CCN(C(=O)Nc3ccc(C)cc3)CC2)cc1	0	1	2	6
CCCCOc1ccc(C(=O)Nc2sc3c(c2C(=O)OCC)CCC3)cc1	-6	0	0	-7
CCOC(=O)N1CCN(C(=O)CCCCn2c(=O)[nH]c3ccsc3c2=O)CC1	4	0	0	5
Cc1noc(C)c1-c1nc(Nc2ccc(N3CCOCC3)cc2)c2ncn(C3CCCCC3)c2n1	-11	0	1	26
O=c1[nH]cc(N=Cc2ccc(O)cc2)c(=O)[nH]1	-1	1	-1	-2
CCOC(=O)c1nn(CCO)c2c1CN(CCCc1ccccc1)CC2	4	2	0	5
O=C(CCl)Nc1ccc(OC(F)(F)F)cc1	34*	0	0	6
Fc1ccc(Nc2ccn3ncc(-c4ccsc4)c3n2)cc1Cl	5	2.0*	1	-3
Cc1cc(C)nc(Nc2ccc(Oc3ccccc3)cc2)n1	46*	0	-2	7
COc1ccc(S(=O)(=O)N2CCCc3ccccc32)cc1	58*	0	0	-8
Cc1cc(C)c2c(c1)-c1c(ssc1=S)C(C)(C)N2C(=O)C(C)C	17	0	-1	52*
FC(F)(F)c1cccc(NCc2cn3cccnc3n2)c1	-1	2.3*	0	3
N#Cc1cccc(-c2ccnc(Nc3ccc(S(N)(=O)=O)cc3)n2)c1	-4	0	1	1
Cc1cccc(-n2ncc3c(N4CCN(c5ccc(Cl)c(Cl)c5)CC4)ncnc32)c1	3	0	-1	-1
Cc1nc(N/N=C/c2ccc(O)cc2O)cc(-c2ccccc2)n1	10	0	0	7
Cc1ccc(OCc2nc(-c3ccccn3)no2)c(Br)c1	39*	0	-7	4
Cc1cc(/C=N/Nc2nc(N)ncc2[N+](=O)[O-])c(C)n1-c1ccccc1F	63*	0	-7	14
Oc1ccccc1/C=N/Nc1ccc(Cl)nn1	72*	0	0	51*
Cc1ccc(C2OC3(C(=O)c4ccccc4C3=O)C(c3ccccc3)C23C(=O)c2ccccc2C3=O)cc1 (configuration not stated)	9	0	0	1
CCOc1ccc(NC(=O)c2ncn[nH]2)cc1	39*	0	0	0
SMILES	TEAD-YAP block	FBW7 act	GPR151 ag	MITF inh
COc1ncnc(NN(c2ccccc2)c2ccccc2)c1[N+](=O)[O-]	-8	-1	1	8
N#C/C(=C(/O)c1cccc(Br)c1)c1nc2ccccc2c(=O)[nH]1	-18	0	0	-5
CC(C)CCN(Cc1cc([N+](=O)[O-])cc2c1OCOC2)S(=O)(=O)c1ccccc1F	-5	0	2	8
Cc1cc(/C=N/NC(N)=S)c(O)c(/C=N/NC(N)=S)c1	0	-1	0	82*
COc1ccc(C(=O)Nn2c(SCc3ccc(C)cc3)nc3ccccc3c2=O)cc1	38*	0	2	-3
COC(=O)c1c(C)oc2ccc(NS(=O)(=O)c3ccc(C)cc3)cc12	56*	0	1	-1
CCOC(=O)c1c(C)sc2c3c([nH]c12)CCCC3	62*	0	1	4
COc1ccc(CN2CCN(Cc3cc(OC)c4c(c3)OCO4)CC2)c(OC)c1	17	0	-2	30
CC1=NN(c2ccc(Cl)cc2)C(=O)/C1=C/c1ccc2c(c1)OCO2	0	0	0	7
c1cc(N2CCOCC2)ccc1Nc1nc(Nc2ccc(N3CCOCC3)cc2)c2ncn(C3CCCCC3)c2n1	7	0	-1	52*
Cc1cccc(NC(=O)CN(C2=NC3CS(=O)(=O)CC3S2)c2ccccc2)c1 (configuration not stated)	5	0	-2	17
Cc1ccc(-c2c[n+]3c(n2-c2ccc(C)cc2)CCCCC3)cc1	85*	0	4	14
CS(=O)(=O)N1CCC[C@H](Cn2nc(-c3cccs3)ccc2=O)C1	3	0	-1	-13
O=C(Nc1cccc(C(=O)NC2CC2)c1)C(=O)Nc1ccc2c(c1)OCCO2	66*	0	1	6
O=C(OCCN1C(=O)c2ccccc2C1=O)c1cc2ccccc2oc1=O	-10	0	-1	26
CCOC(=O)/C(C#N)=C/C1=C(N2CCOCC2)C(=C\c2ccccc2)/CC1	-2	-1	0	51*
COc1cc(OC)c(OC)cc1CN1CCSCC1	-5	0	0	40
Oc1ccc(-c2cnc3ccc(NCc4ccc(F)cc4)nn23)cc1	40*	0	0	-18
CS(=O)(=O)Nc1cccc(-c2cnc3ccc(NCCCO)nn23)c1	58*	0	1	-5
COc1ccc(CN2CCSCC2)cc1OCc1ccccc1	-2	0	0	15
COc1ccc(NC(=O)c2cc(-c3ccncc3)nc3ccccc23)cc1	40*	0	0	-2
Cc1ccc(OCC(=O)N(C)c2ccccc2)cc1C	-19	0	0	4
O=C1c2ccccc2C(=O)c2c(O)c([N+](=O)[O-])cc(O)c21	3	0	1	8
CSc1ccc(Cl)c(C(=O)Nc2ccc(Br)cn2)c1	35*	0	1	-6
c1ccc(N2CCN(c3nc(Nc4ccc(N5CCOCC5)cc4)c4ncn(-c5ccsc5)c4n3)CC2)nc1	38*	0	0	20
SMILES	TEAD-YAP block	FBW7 act	GPR151 ag	MITF inh
Cc1cc(/C=C(\C#N)c2nc3ccccc3[nH]2)c(C)n1-c1ccc(F)cc1	71*	0	-1	-5
CCCCOc1ccc(C(=O)N/C(=C\c2cccc(Cl)c2Cl)C(=O)N2CC3CC(C2)c2cccc(=O)n2C3)cc1 (configuration not stated)	7	0	1	14
Cc1ccccc1/C=C1\SC(=Nc2ccccc2Cl)NC1=O	45*	0	0	-3
COc1ccc(-c2cnc3ccc(NCc4ccccn4)nn23)cc1	45*	1	-1	-8
O=C(O)C1Nc2c(C(=O)N3CCOCC3)cccc2C2C=CCC12 (configuration not stated)	0	-1	1	58*
c1ccc2c(-c3cnn4c(N5CCOCC5)ccnc34)cccc2c1	-41	0	-1	-6
CC1=NN(c2ccc(Cl)cc2)C(=O)/C1=C\c1ccc([N+](=O)[O-])o1	7	-1	-1	-15
CCn1cnc2sc(C(=O)Nc3nc4ccc(Br)cc4s3)c(C)c2c1=O	40*	0	1	-10

Source: PubChem BioAssay (The Scripps Research Institute Molecular Screening Center)
